H9c2 protect – protects H9c2 cardiomyocytes from peroxide injury; H2O2 injury protection, ATPLite, 2 h; protection from H2O2 cell death, % at 20 µM; actives 0.63% (n = 360,000);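 active = compounds giving at least 50% protection of heart cells from peroxide-induced death in the single-dose screen, raw or plate-pattern-corrected value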;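 also: 0% = DMSO wells with peroxide and 100% = DMSO wells without peroxide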
M18AAP inhibitor – PfM18AAP enzyme inhibition; inhibition, % at 7.35 µM; AID 1822; recombinant PfM18AAP, H-Glu-NHMec fluorogenic cleavage; actives 1.2% (n = 290,000);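 active = inhibition above the campaign mean inhibition over all tested compounds plus 3 SD, cut at about 28% in these data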;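 also: 0% = plate median of test compound wells and 100% = 2 mM ZnCl2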
PHOSPHO1 block – blocks human PHOSPHO1 phosphatase activity; Q8TCT1; recombinant PHOSPHO1, absorbance phosphatase assay; inhibition, % at 13.3 µM; actives 1.1% (n = 290,000); in the data active = inhibition above about 60%
ALR H2O2 inh – blocks human ALR sulfhydryl oxidase activity | purified ALR, DTT oxidation, H2O2 HRP-luminol luminescence | inhibition, % (no concentration beside the values) | actives 3.8% (n = 290,000);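 active = mean replicate inhibition above about 79%, with every replicate also reaching it, limit read from the data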
Target sequence (P55789 whole entry, looked up): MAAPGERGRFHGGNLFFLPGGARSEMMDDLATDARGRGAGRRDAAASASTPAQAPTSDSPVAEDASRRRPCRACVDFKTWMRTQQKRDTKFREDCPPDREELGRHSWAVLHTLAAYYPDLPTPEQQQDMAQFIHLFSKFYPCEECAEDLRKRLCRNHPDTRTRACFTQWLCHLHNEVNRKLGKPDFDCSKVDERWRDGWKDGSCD
PfG6PD inh – PfG6PD (Plasmodium falciparum) enzyme inhibition; PfGluPho enzyme, NADPH resazurin-diaphorase fluorescence; actives 0.78% (n = 350,000); inhibition, % at 20 µM;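 active = inhibition reaching at least a set limit at 20 µM in the primary screen, cut at about 59% in these data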;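 also: 0% = DMSO wells with substrate and 100% = DMSO wells lacking glucose-6-phosphate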
The depositor's hits bear a star; · = no result shown. Sampled rows, rich in hits. Any-hit rate of the full collection: about 5.6%.

SMILES	H9c2 protect	M18AAP inhibitor	PHOSPHO1 block	ALR H2O2 inh	PfG6PD inh
O=C(CSc1nc2nc(-c3cccs3)cc(C(F)(F)F)c2c(=O)[nH]1)NCc1ccco1	9	28*	6	18	-27
COc1ccc(-n2ncc(C(C)NS(=O)(=O)c3cccs3)c2C)cc1 (stereo unspecified)	-4	7	29	-33	-10
COc1ccc(/C=N/Nc2nc(C)cc(=O)[nH]2)cc1OC	7	-8	25	25	-14
CCn1cc(Br)c(C(=O)Nc2cccc(SC)c2)n1	1	9	-32	99*	19
CN1CCc2nc3sc(C(=O)NCc4ccccc4)c(N)c3cc2C1	-7	29*	-146	-15	31
Cc1nc(SCC(=O)Nc2ccc(CN3CCCC3)cc2)c2c(C)c(C)sc2n1	-17	·	·	99*	12
CC(=O)N1CCN(C(=S)NC(=O)c2c(-c3ccccc3Cl)noc2C)CC1	7	6	12	95*	-2
O=C1OCCN1CCNCc1cn(-c2ccc(F)cc2)nc1-c1ccccc1Cl	7	-5	60*	-7	-3
NNC(=O)c1ccccc1CO	·	·	·	79*	-24
Clc1ccc(Sc2oc(/C=N/n3cnnc3)cc2Br)cc1	-1	10	84*	-12	50
CC(OC(=O)c1ccco1)C(=O)Nc1ccc(C(F)(F)F)cc1 (stereo unspecified)	-6	·	·	-2	3
Cc1ccc(NC(=O)CSc2sc3c(O)cc(=O)[nH]c3c2C#N)c(F)c1	0	13	24	55	15
Cc1[nH]c2ccccc2c1/C=N/Nc1cccc(C(=O)O)c1	4	21	61*	·	8
Cc1ccc(-c2n[nH]c(=O)c3ccccc23)cc1S(=O)(=O)NC(C)(C)C	64*	1	26	0	21
CCOC(=O)C1CCCN(C2=NC(=O)/C(=C/c3ccc(OC)cc3)S2)C1 (stereo unspecified)	6	0	13	-2	-3
CCOc1ccc(/C=N/Nc2nc(C)cs2)c(O)c1	12	28*	14	5	-17
CCNC(=O)C1(C)CCCN(C(=O)c2nc3ccccc3s2)C1 (stereo unspecified)	10	·	·	·	·
CCOC(=O)N1CCN(c2ccccc2OC)CC1	4	-1	25	-4	6
COC(=O)CN1C(=O)[C@H]2[C@@H](c3ccc(C)o3)N3C(=O)CN(CC4CC4)C(=O)[C@@]3(C)[C@H]2C1=O	13	-4	-13	0	15
N#CCC(=O)Nc1ccc(C(=O)NCCc2c[nH]c3ccccc23)cc1	1	2	46	98*	3
Cc1cccc(N2CCN(C(=S)c3ccc([N+](=O)[O-])cc3)CC2)c1	-4	30*	-11	-3	46
Clc1ccccc1N1CCN(Cc2ccc(Br)o2)CC1	16	·	·	0	-2
CC(C)Cn1c(CCC(N)=O)nnc1SC(C)C(=O)Nc1ccc2c(c1)OCO2 (stereo unspecified)	2	·	·	-4	13
O=c1c2c3c(sc2[nH]c(=S)n1Cc1ccco1)CCC3	7	14	56	93*	16
CC1=CC2=C(C=O)C(=O)C(C)(O)C(O)C2=CO1 (stereo unspecified)	-3	·	·	·	1
SMILES	H9c2 protect	M18AAP inhibitor	PHOSPHO1 block	ALR H2O2 inh	PfG6PD inh
O=C(NC(c1ccc(F)cc1)c1ccc2ccccc2n1)C1CCN(CCOc2ccc(Cl)cc2)CC1 (stereo unspecified)	-30	·	·	·	·
Cc1ccc(CCNc2ccc3ccccc3c2)cn1	-12	-1	·	99*	28
Cc1ccc(Nc2nc(CSc3nnnn3C)cs2)cc1	-30	-3	11	99*	19
CC1=CC(C)(C)NC(=S)N1CCO	7	·	·	·	-10
COc1cc2ccnc(Cc3cccc(OC)c3OC)c2cc1OC	-22	-4	24	-24	-28
CC(=O)N1CCN(c2ccc(NCc3ccc(C)cc3)cc2)CC1	2	4	-18	99*	-1
Cn1nnnc1SCc1csc(Nc2ccccc2)n1	6	15	95*	90*	30
COc1ccc(S(=O)(=O)N2CCCCC2c2cc(C(=O)Nc3ccc(OC)cc3C)no2)cc1 (stereo unspecified)	-2	·	·	·	·
CCN(CC(=O)Nc1ccc(OC)cc1)C(=O)c1ccccc1Sc1ccccc1C#N	1	·	·	-9	11
O=C(CNC(=O)c1ccccc1F)Nc1ccccc1C(F)(F)F	3	-1	69*	1	-9
C/C(=N\Nc1nc(C(C)(C)C)cs1)c1ccccc1	-6	8	·	98*	14
O=C(O)C1C2CCC(O2)C1C(=O)Nc1ccccc1Br (stereo unspecified)	3	9	-21	3	9
Nc1nc(-c2ccc3c(c2)CCO3)cs1	0	3	57	97*	21
Clc1ccc(-n2nnc(-c3nccs3)n2)cc1Cl	-8	5	52	92*	47

Bioassay records (PubChem BioAssay)
